Reference: PubChem BioAssay AID1159580 (chemical genetic matrix, 2015)
In all, about 5,500 compounds went through this assay and about 2,000 (36%) were called active. Not shown: some 18% with an inconclusive outcome. No stated cut-off is given here; in the data, active means normalized growth mostly below about 0.91 (no sharp cut-off); inconclusive means no clear call, values can overlap the other calls; inactive means mostly above about 0.92. Some of the results follow.

Assay: chemical genetic growth profiling, strain panel (AID 1159580);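 further: tested at 20 µM; growth read once vehicle control cultures reached saturation at 30 °C; 1 = growth at the plate median or of vehicle wells; lower values mean less growth of the strain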
Conditions: growth OD

Measured: normalized growth

CCCCOc1ccc(CC(=O)NO)cc1
inactive: S. cerevisiae deletion strains, locus YJR043C, strain POL32, active compounds read low 0.968 | S. cerevisiae deletion strains, locus YJR066W, strain TOR1, active compounds read low 0.976 | S. cerevisiae deletion strains, locus YJR075W, strain HOC1, active compounds read low 0.977 | S. cerevisiae deletion strains, locus YKL009W, strain mrt4, active compounds read low 1.01 | S. cerevisiae deletion strains, locus YKL068W, active compounds read low 0.999 | S. cerevisiae deletion strains, locus YKL085W, strain MDH1 (second series), active compounds read low 0.998 | S. cerevisiae deletion strains, locus YKL085W, strain MDH1, active compounds read low 0.998 | S. cerevisiae deletion strains, locus YKL160W, strain elf1, active compounds read low 0.984 | S. cerevisiae deletion strains, locus YKL190W, strain CNB1, active compounds read low 0.994 | S. cerevisiae deletion strains, locus YKR026C, strain gcn3, active compounds read low 0.991 | S. cerevisiae deletion strains, locus YKR091W, strain srl3, active compounds read low 0.996 | S. cerevisiae deletion strains, locus YLL001W, strain dnm1, active compounds read low 0.986 | S. cerevisiae deletion strains, locus YLL026W, active compounds read low 0.981 | S. cerevisiae deletion strains, locus YLL041C, strain sdh2, active compounds read low 0.985 | S. cerevisiae deletion strains, locus YLR027C, strain aat2, active compounds read low 0.97 | S. cerevisiae deletion strains, locus YLR039C, strain RIC1, active compounds read low 0.731 | S. cerevisiae deletion strains, locus YLR058C, strain SHM2, active compounds read low 1 | S. cerevisiae deletion strains, locus YLR102C, strain apc9, active compounds read low 1.01 | S. cerevisiae deletion strains, locus YLR113W, strain HOG1, active compounds read low 0.963 | S. cerevisiae deletion strains, locus YLR221C, strain rsa3, active compounds read low 0.963 | S. cerevisiae deletion strains, locus YLR258W, strain gsy2, active compounds read low 0.984 | S. cerevisiae deletion strains, locus YLR262C, strain YPT6, active compounds read low 0.738 | S. cerevisiae deletion strains, locus YLR268W, strain sec22, active compounds read low 0.983 | S. cerevisiae deletion strains, locus YLR320W, strain mms22, active compounds read low 0.958 | S. cerevisiae deletion strains, locus YLR330W, strain CHS5, active compounds read low 0.988 | S. cerevisiae deletion strains, locus YLR342W, strain FKS1 (second series), active compounds read low 1.01 | S. cerevisiae deletion strains, locus YLR342W, strain FKS1, active compounds read low 1.01 | S. cerevisiae deletion strains, locus YLR357W, strain rsc2, active compounds read low 1 | S. cerevisiae deletion strains, locus YLR370C, strain arc18, active compounds read low 0.989 | S. cerevisiae deletion strains, locus YLR371W, strain rom2, active compounds read low 0.999 | S. cerevisiae deletion strains, locus YLR384C, strain iki3, active compounds read low 0.991 | S. cerevisiae deletion strains, locus YLR418C, strain cdc73, active compounds read low 0.921 | S. cerevisiae deletion strains, locus YML016C, strain PPZ1, active compounds read low 1 | S. cerevisiae deletion strains, locus YML032C, strain rad52, active compounds read low 0.997 | S. cerevisiae deletion strains, locus YML120C, strain ndi1, active compounds read low 0.991 | S. cerevisiae deletion strains, locus YML124C, strain tub3, active compounds read low 1 | S. cerevisiae deletion strains, locus YMR058W, strain fet3, active compounds read low 0.969 | S. cerevisiae deletion strains, locus YMR078C, strain ctf18, active compounds read low 1 | S. cerevisiae deletion strains, locus YMR125W, strain sto1, active compounds read low 0.997 | S. cerevisiae deletion strains, locus YMR129W, active compounds read low 0.996 | S. cerevisiae deletion strains, locus YMR205C, strain PFK2, active compounds read low 0.984 | S. cerevisiae deletion strains, locus YMR223W, strain ubp8, active compounds read low 1 | S. cerevisiae deletion strains, locus YMR231W, strain pep5, active compounds read low 1 | S. cerevisiae deletion strains, locus YMR307W, strain GAS1, active compounds read low 0.998 | S. cerevisiae deletion strains, locus YNL067W, strain RPL9B, active compounds read low 0.976 | S. cerevisiae deletion strains, locus YNL071W, strain lat1, active compounds read low 0.992 | S. cerevisiae deletion strains, locus YNL183C, strain NPR1, active compounds read low 0.97 | S. cerevisiae deletion strains, locus YNL209W, strain ssb2, active compounds read low 1.01 | S. cerevisiae deletion strains, locus YNL233W, strain BNI4, active compounds read low 0.966 | S. cerevisiae deletion strains, locus YNL248C, strain rpa49, active compounds read low 0.968 | S. cerevisiae deletion strains, locus YNL250W, strain rad50, active compounds read low 1 | S. cerevisiae deletion strains, locus YNL271C, strain bni1, active compounds read low 1.01 | S. cerevisiae deletion strains, locus YNL298W, strain CLA4, active compounds read low 1.01 | S. cerevisiae deletion strains, locus YNL307C, strain MCK1, active compounds read low 0.999 | S. cerevisiae deletion strains, locus YNL322C, strain KRE1 (second series), active compounds read low 0.997 | S. cerevisiae deletion strains, locus YNR049C, strain mso1, active compounds read low 0.995 | S. cerevisiae deletion strains, locus YNR052C, strain pop2, active compounds read low 1.01 | S. cerevisiae deletion strains, locus YOL006C, strain TOP1, active compounds read low 0.887 | S. cerevisiae deletion strains, locus YOL012C, strain htz1 1.47 | S. cerevisiae deletion strains, locus YOL147C, strain pex11, active compounds read low 1 | S. cerevisiae deletion strains, locus YOR001W, strain rrp6, active compounds read low 1.01 | S. cerevisiae deletion strains, locus YOR061W, strain CKA2, active compounds read low 0.985 | S. cerevisiae deletion strains, locus YOR069W, strain VPS5, active compounds read low 0.997 | S. cerevisiae deletion strains, locus YOR070C, strain gyp1, active compounds read low 0.999 | S. cerevisiae deletion strains, locus YOR080W, strain dia2, active compounds read low 0.995 | S. cerevisiae deletion strains, locus YOR083W, strain WHI5, active compounds read low 0.982 | S. cerevisiae deletion strains, locus YOR106W, strain vam3, active compounds read low 0.971 | S. cerevisiae deletion strains, locus YOR136W, strain idh2, active compounds read low 1.01 | S. cerevisiae deletion strains, locus YOR144C, strain elg1, active compounds read low 1 | S. cerevisiae deletion strains, locus YOR184W, strain ser1, active compounds read low 0.999 | S. cerevisiae deletion strains, locus YOR231W, strain MKK1, active compounds read low 1 | S. cerevisiae deletion strains, locus YOR265W, strain rbl2, active compounds read low 0.997 | S. cerevisiae deletion strains, locus YOR270C, strain vph1, active compounds read low 0.989 | S. cerevisiae deletion strains, locus YOR290C, strain snf2, active compounds read low 0.989 | S. cerevisiae deletion strains, locus YOR316C, strain cot1, active compounds read low 1.01 | S. cerevisiae deletion strains, locus YPL051W, strain arl3, active compounds read low 0.961 | S. cerevisiae deletion strains, locus YPL078C, strain atp4, active compounds read low 1 | S. cerevisiae deletion strains, locus YPL106C, strain sse1, active compounds read low 1.08 | S. cerevisiae deletion strains, locus YPL240C, strain hsp82, active compounds read low 1 | S. cerevisiae deletion strains, locus YPL241C, strain CIN2, active compounds read low 0.994 | S. cerevisiae deletion strains, locus YPL256C, strain CLN2, active compounds read low 1.02 | S. cerevisiae deletion strains, locus YPR119W, strain clb2, active compounds read low 1.01 | S. cerevisiae deletion strains, locus YPR141C, strain kar3, active compounds read low 1 | S. cerevisiae deletion strains, locus YPR163C, strain tif3, active compounds read low 1.01 | S. cerevisiae deletion strains, locus YPR167C, strain met16, active compounds read low 1.01 | S. cerevisiae deletion strains, strain wtn01, active compounds read low 0.988 | S. cerevisiae strains, strain wild type, active compounds read low 0.992
active: S. cerevisiae deletion strains, locus YKR001C, strain vps1, active compounds read low 0.831 | S. cerevisiae deletion strains, locus YLR262C, strain YPT6 (second series), active compounds read low 0.847
